Here are results for five compounds from PubChem BioAssay (NCATS).

SMILES strings stand for the structures. “And” between values parts separate entries of the source, which are not always exact repeats. Identical values can stand only once. Records with an inconclusive call do not appear. The source made the active and inactive calls. Unless noted, calls come from the whole dose curve; as a rule, active = well fitted curve in the direction sought with a large enough effect; inconclusive = small, poorly fitted or top-dose-only effect, or another doubt; inactive = no such curve, though single readings can be large; an effect the other way counts as inactive or inconclusive.

Test [1] can be described thus: qHTS Assay for Identification of Small Molecule Antagonists for Thrombopoietin (TPO) Signaling Pathway (AID 918). Note: potency is the fitted concentration of half-maximal effect; nearly all actives have a fitted effect of over 60% in size. As to conditions: TPO-dependent cell signaling reporter, antagonist mode. The procedure, abridged: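 Inhibitors of TPO signaling are sought by stimulating IL-3-starved murine Ba/F3 cells (human TPO receptor, Glycoprotein IIb-driven luciferase) with TPO at its EC50 of 26 pM alongside compound. After 24 hrs at 37 C, reporter luminescence is measured.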
On the technique in general: In qHTS, concentration-response curves come from the screen itself.

Test [2] deals with Alpha-galactosidase (Coffea arabica) (UniProt Q42656). Description: Counterscreen for Glucocerebrosidase Inhibitors: qHTS Assay for Coffee Bean alpha-Galactosidase at pH 4.5 (AID 957).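 Note: plate controls were enzyme alone for no effect and no enzyme for full effect.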 The procedure, abridged:
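Enzyme is added first (2 nM final), then compounds titrated from 0.7 nM to 77 uM, then 80 uM 4-methylumbelliferyl alpha-D-galactopyranoside; after 20 min at room temperature a pH 10 NaOH/glycine stop precedes fluorescence reading at 365/440 nm.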
(The purpose of a counterscreen is to sort out artefacts and off-target activity.)

The target is the same in test [3]. Description: Counterscreen for Glucocerebrosidase Inhibitors: qHTS Assay for Coffee Bean alpha-Galactosidase at pH 5.9 (AID 998).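 Note: plate controls were uninhibited enzyme for no effect and no-enzyme basal signal for full effect.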 The procedure, abridged: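 Enzyme 2 nM + cpd (0.7 nM–77 uM titration) + 4-MU-alpha-Gal 80 uM, pH 5.9 citrate/Tween-20, RT 20 min, NaOH/glycine stop pH 10, fluor 365/440. Normalized to no-enzyme and full-activity controls; Hill-fit AC50.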

Test [4] in a line: qHTS Assay for Lipid Storage Modulators (AID 1519; calls by dose curve; for activity change, negative = inhibition: % is set by controls: 0 for no effect and ±100 for the full control effect). The conditions noted are these: Drosophila S3 cells, BODIPY lipid droplet/cell ratio, laser cytometry, cells loaded with oleic acid. The gist of the method:
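Cells seeded at 5,000 per well were treated with compounds over a concentration series and loaded with oleic acid (400 uM, as added). Lipid droplet fluorescence (488 nm excitation, 500-530 nm channel) was read by laser-scanning cytometry and normalized to 20 uM Triacsin C.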

The nature of test [5]: qHTS for differential inhibitors of proliferation of Plasmodium falciparum line D10 (AID 1877).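 Note: potency is the fitted concentration of half-maximal effect; parasites grown with compound for 72 h before DNA staining.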
Test [6] can be described thus: qHTS for differential inhibitors of proliferation of Plasmodium falciparum line W2 (AID 1883).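 Note: potency is the fitted concentration of half-maximal effect; parasites grown with compound for 72 h before lysis and staining.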 As to conditions: Potency: Plasmodium falciparum W2 proliferation inhibition.
For test [7], the target named is RecQ-like DNA helicase BLM (Homo sapiens) (UniProt P54132). Description: qHTS Validation Assay for Inhibitors of Bloom's syndrome helicase (BLM) (AID 2364).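 Note: plate controls were DMSO vehicle for no effect and enzyme-free control for full effect.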 The gist of the method:
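50 nM BLM preincubated 15 min at room temperature with compound in pH 8.0 Tris buffer containing 2.5 ug/ml poly(dI-dC); started with 200 nM TAMRA/BHQ-2 forked duplex and 2 mM ATP (final). Unwinding read as TAMRA fluorescence increase, two reads 2 h apart.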

Test [8] in a line: Cytometric Cell-Based qHTS for Inhibitors of the mTORC1 Signaling Pathway in MEF (Tsc2-/-, p53-/-) Cells (AID 2660).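 Note: Tsc2 and p53 null MEFs carrying empty vector with compound for 24 h; percent of cells above a phospho-rpS6 to PI ratio cutoff in each well; plate controls were DMSO for no effect and rapamycin for full effect.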 The gist of the method: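 Immunofluorescence qHTS of rpS6 Ser235/236 phosphorylation: MEFs (Tsc2-/-, p53-/-) treated 24 h, 37 C, in DMEM + 10% FBS. Alexa-488 signal normalized to PI count, referenced to rapamycin (7.5 nM) and DMSO; PI cell number recorded for viability.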

Test [9] is described as follows: Validation screen for small molecules that induce DNA re-replication in MCF 10A normal breast cells (AID 463097). Note: 0% is about no effect; nearly all actives have a fitted effect of over 60% in size. The gist of the method:
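Readout: Hoechst nuclear fluorescence intensity, 405 ex / 500-530 em, by scanning plate imager; re-replication scored as increase in nuclei with elevated DNA content. Cells exposed to compound 48 hr, 37 C, 5% CO2 beforehand.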

A short description of test [10]: Quantitative high throughput screen for delayed death inhibitors of the malarial parasite plastid, 96 hour incubation (AID 488745). Note: potency is the fitted concentration of half-maximal effect; nearly all actives have a fitted effect of over 70% in size. The gist of the method:
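Readout is firefly luciferase luminescence from an integrated reporter in P. falciparum; lower signal marks inhibited growth. Cultures at 2% hematocrit and 0.1% parasitemia were treated with compound across two generations (96 h, 37 C, 5% CO2).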

The target in test [11] is Chromobox protein homolog 1 (Homo sapiens) (UniProt P83916). Description: qHTS Validation Assay for Inhibitors of HP1-beta Chromodomain Interactions with Methylated Histone Tails (AID 488953).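 Note: loss of AlphaScreen luminescence from HP1-beta binding biotinylated H3K9me3 peptide; % is set by controls: 0 for no effect and ±100 for the full control effect; nearly all actives have a fitted effect of over 50% in size.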 The procedure, abridged:
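Disruption of preformed HP1-beta:H3K9me3 peptide complexes (both 50 nM, PBS pH 7.4 with 0.01% Tween-20) is measured by AlphaScreen after 30 min compound exposure at room temperature, using streptavidin donor and nickel chelate acceptor beads at 10 ug/mL final.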

Test [12] has as its target D(1A) dopamine receptor (Homo sapiens) (UniProt P21728). Description: HTS Assay for Allosteric Agonists of the Human D1 Dopamine Receptor: Primary Screen for Agonists (AID 488981). Note: 0% is about no effect. The procedure, abridged:
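Tetracycline-induced HEK293 Trex D1 cells with forced coupling to calcium, loaded with no-wash calcium dye; kinetic fluorescence read 180 s after compound addition for agonism, then a further 180 s after an EC20 dopamine challenge for potentiation.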

Test [13] is described as follows: Inducers of the Endoplasmic Reticulum Stress Response (ERSR) in human glioma: Validation (AID 504836). Note: 0% is about no effect. The procedure, abridged: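 Stably transfected U87-MG glioma cells carrying a GRP78-based luciferase sensor; 16 h compound incubation. Luminescence end-point read 10 min after Bright-Glo addition at room temperature.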
The nature of test [14]: qHTS for Inhibitors of ATXN expression: Validation (AID 588378). Note: potency is the fitted concentration of half-maximal effect; nearly all actives have a fitted effect of over 75% in size. The procedure, abridged:
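Luminescence from an ATXN2-FFLuc reporter in HEK293 cells served as read-out after 24 h compound treatment at 37 degrees C; CellTiter-Fluor fluorescence was recorded first to assess viability.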

The target in test [15] is Arylsulfatase A (Homo sapiens) (UniProt P15289). Description: qHTS screen for enhancers of Arylsulfatase A (ASA1): LOPAC Validation Assay (AID 720538). The procedure, abridged: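 SV40-transformed skin fibroblasts from an MLD patient (ASA-I179S) were treated with compounds for 48h at 37 degree C, then lysed with 0.5mM pNCS final substrate for 14h at room temperature; NaOH stop, fluorescence read (Ex=525 nm; Em=598 nm).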

Test [16] can be described thus: qHTS for Inhibitors of the Functional Ribonucleoprotein Complex (vRNP) of Lassa (LASV) Arenavirus: LASV Primary Screen - GLuc reporter signal (AID 1347082; calls by dose curve; tested in HEK293 reporter line; note: nearly all actives have a fitted effect of over 60% in size; note: potency is the fitted concentration of half-maximal effect; for activity change, negative = inhibition: % is set by controls: 0 for no effect and ±100 for the full control effect).
The nature of test [17]: qHTS for Inhibitors of the Functional Ribonucleoprotein Complex (vRNP) of Lassa (LASV) Arenavirus: Viability assay - alamar blue signal for LASV Primary Screen (AID 1347083; calls by dose curve; tested in HEK293 reporter line; note: nearly all actives have a fitted effect of over 80% in size; note: potency is the fitted concentration of half-maximal effect).
Test [18] is described as follows: qHTS for Inhibitors of the Functional Ribonucleoprotein Complex (vRNP) of Lymphocytic Choriomeningitis Arenaviruses (LCMV): Viability assay - alamar blue signal for LCMV Primary Screen (AID 1347085; calls by dose curve; tested in HEK293 reporter line; note: nearly all actives have a fitted effect of over 80% in size; note: potency is the fitted concentration of half-maximal effect).
Test [19] addresses Nucleoprotein (Lymphocytic choriomeningitis virus (strain Armstrong)) (UniProt P09992). Description: qHTS for Inhibitors of the Functional Ribonucleoprotein Complex (vRNP) of Lymphocytic Choriomeningitis Arenaviruses (LCMV): LCMV Primary Screen - GLuc reporter signal (AID 1347086; calls by dose curve; note: nearly all actives have a fitted effect of over 70% in size; note: potency is the fitted concentration of half-maximal effect; for activity change, negative = inhibition: % is set by controls: 0 for no effect and ±100 for the full control effect).
Test [20] deals with Cytochrome P450 3A4 (Homo sapiens) (UniProt P08684). Description: qHTS Assay for Inhibitors and Substrates of Cytochrome P450 3A4 (AID 884). Note: % is set by controls: 0 for no effect and ±100 for the full control effect; nearly all actives have a fitted effect of over 50% in size. The gist of the method:
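Luminescent readout of luciferin produced by CYP3A4 (20 nM) dealkylation of Luciferin-PPXE, 25 uM (its KM). NADPH-driven reaction ran 60 min at RT after 10 min compound preincubation; data scaled to 57 uM ketoconazole as 100% inhibition.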

Test [21] addresses Ubiquitin carboxyl-terminal hydrolase 1 (Homo sapiens) (UniProt O94782). Description: Inhibitors of USP1/UAF1: Pilot qHTS (AID 504865).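 Note: rhodamine fluorescence freed from ubiquitin-rhodamine substrate followed over time; top concentration of the series differs between compounds; % is set by controls: 0 for no effect and ±100 for the full control effect; nearly all actives have a fitted effect of over 35% in size.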 The procedure, abridged: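 USP1/UAF1 complex (1nM) preincubated with compound 15 min at room temperature, then Ub-Rho substrate (150nM final) added. Fluorescence read kinetically at 480/540 nm, 6 reads every 60 seconds. Buffer: 50mM HEPES pH 7.8, 0.5mM EDTA, 0.1 mg/ml BSA, 1mM TCEP, 0.01% Tween-20.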

For test [22], the target named is DNA dC->dU-editing enzyme APOBEC-3G (Homo sapiens) (UniProt Q9HC16). Description: qHTS for inhibitors of Vif-A3G interactions: Validation (AID 588379). Note: 0% is about no effect. The procedure, abridged:
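Yellow fluorescence (Ex 488, Em 500-530) of Vif-coexpressing HeLa A3G-eYFP cells, scanned by Acumen cytometer, reports blocked A3G degradation. Cells plated at 700/well overnight at 37 deg C before compound addition, then a further overnight compound incubation at 37 deg C.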

The nature of test [23]: Cytotoxicity counterscreen for inhibitors of SARS-CoV-2 cell entry (AID 1645845; calls by dose curve; note: % is set by controls: 0 for no effect and ±100 for the full control effect; nearly all actives have a fitted effect of over 50% in size). The gist of the method:
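Counterscreen run in the same HEK293-ACE2 line as the pseudotyped-particle entry assay, without particles. Viability after 48 h at 37 C was read as ATP luminescence, scaled between cell-containing and cell-free wells.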

Test [24] is described as follows: Confirmatory qHTS to identify inhibitors of SARS-CoV-2 cell entry (AID 1645844; calls by dose curve; note: potency is the fitted concentration of half-maximal effect; nearly all actives have a fitted effect of over 45% in size). The procedure, abridged:
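HEK293-ACE2, overnight seeding; cpd 1 h, 37C/5% CO2; + SARS-CoV-2-S MLV PP (Wuhan-Hu-1, ΔC19); 48 h; Bright-Glo luminescence. Data normalised to S PP and bald PP wells.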

The nature of test [25]: Primary qHTS to identify inhibitors of SARS-CoV-2 cell entry (AID 1645846; calls by dose curve; note: nearly all actives have a fitted effect of over 45% in size). As to conditions: activity change, negative = inhibition: at 57.1 µM (top of the series) unless noted. The procedure, abridged: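 Luminescence readout (Bright-Glo luciferase) 48 h after pseudoparticle addition. HEK293-ACE2 cells, 1500/well; compound pre-incubation 1 h; Normalized to spike PP and bald PP.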

Test [26] in a line: VSVG counterscreen qHTS to identify inhibitors of SARS-CoV-2 cell entry (AID 1645847; calls by dose curve; note: potency is the fitted concentration of half-maximal effect; nearly all actives have a fitted effect of over 65% in size). The procedure, abridged:
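HEK293-ACE2 cells (Expi293F stably expressing human ACE2) were pretreated with compound for 1 h at 37 °C, then infected with MLV-based VSV-G pseudotyped particles for 48 h. Luciferase luminescence was normalized to VSV-G PP and bald PP wells.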

The mark [27] stands for this setting: measured here: cell count channel max response.
Where [28] appears, read: measured here: lipid channel max response.

Nucleoprotein (Lymphocytic choriomeningitis virus (strain Armstrong)), sequence (P09992 whole entry, looked up): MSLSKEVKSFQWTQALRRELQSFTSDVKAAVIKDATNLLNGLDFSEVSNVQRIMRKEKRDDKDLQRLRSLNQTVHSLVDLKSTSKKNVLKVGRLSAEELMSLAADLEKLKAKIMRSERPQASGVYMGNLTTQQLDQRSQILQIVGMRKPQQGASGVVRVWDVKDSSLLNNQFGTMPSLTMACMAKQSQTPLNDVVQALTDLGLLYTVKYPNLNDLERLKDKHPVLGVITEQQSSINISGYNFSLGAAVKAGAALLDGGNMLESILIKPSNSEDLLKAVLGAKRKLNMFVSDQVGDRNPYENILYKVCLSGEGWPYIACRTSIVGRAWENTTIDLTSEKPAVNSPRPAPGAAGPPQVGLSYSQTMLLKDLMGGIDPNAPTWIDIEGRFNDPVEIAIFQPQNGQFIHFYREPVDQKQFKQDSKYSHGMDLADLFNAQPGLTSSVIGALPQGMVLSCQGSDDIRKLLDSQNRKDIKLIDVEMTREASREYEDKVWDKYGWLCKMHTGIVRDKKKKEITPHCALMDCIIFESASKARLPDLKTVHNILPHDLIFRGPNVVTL
Alpha-galactosidase (Coffea arabica), sequence (Q42656 whole entry, looked up): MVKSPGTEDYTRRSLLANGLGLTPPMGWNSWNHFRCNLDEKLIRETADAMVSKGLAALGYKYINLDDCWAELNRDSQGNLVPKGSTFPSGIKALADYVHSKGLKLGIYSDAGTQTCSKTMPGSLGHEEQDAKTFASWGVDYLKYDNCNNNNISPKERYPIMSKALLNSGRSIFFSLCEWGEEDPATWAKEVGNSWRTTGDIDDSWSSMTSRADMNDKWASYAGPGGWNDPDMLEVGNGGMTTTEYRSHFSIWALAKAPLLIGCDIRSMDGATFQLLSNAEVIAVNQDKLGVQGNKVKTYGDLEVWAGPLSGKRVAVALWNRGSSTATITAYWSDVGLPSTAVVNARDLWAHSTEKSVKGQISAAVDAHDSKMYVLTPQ
D(1A) dopamine receptor (Homo sapiens), sequence (P21728 whole entry, looked up): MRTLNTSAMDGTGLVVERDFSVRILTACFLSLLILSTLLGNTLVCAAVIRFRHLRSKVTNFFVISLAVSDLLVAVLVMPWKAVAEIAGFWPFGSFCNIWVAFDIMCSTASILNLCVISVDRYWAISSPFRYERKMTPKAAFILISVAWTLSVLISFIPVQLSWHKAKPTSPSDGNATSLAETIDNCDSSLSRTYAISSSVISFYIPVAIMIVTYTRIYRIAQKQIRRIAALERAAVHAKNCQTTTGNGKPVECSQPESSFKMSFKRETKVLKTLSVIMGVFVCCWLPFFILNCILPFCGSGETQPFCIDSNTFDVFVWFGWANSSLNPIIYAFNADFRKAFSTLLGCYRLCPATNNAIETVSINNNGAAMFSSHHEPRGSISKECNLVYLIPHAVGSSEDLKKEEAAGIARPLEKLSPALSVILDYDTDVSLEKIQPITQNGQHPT
RecQ-like DNA helicase BLM (Homo sapiens), sequence (P54132 whole entry, looked up): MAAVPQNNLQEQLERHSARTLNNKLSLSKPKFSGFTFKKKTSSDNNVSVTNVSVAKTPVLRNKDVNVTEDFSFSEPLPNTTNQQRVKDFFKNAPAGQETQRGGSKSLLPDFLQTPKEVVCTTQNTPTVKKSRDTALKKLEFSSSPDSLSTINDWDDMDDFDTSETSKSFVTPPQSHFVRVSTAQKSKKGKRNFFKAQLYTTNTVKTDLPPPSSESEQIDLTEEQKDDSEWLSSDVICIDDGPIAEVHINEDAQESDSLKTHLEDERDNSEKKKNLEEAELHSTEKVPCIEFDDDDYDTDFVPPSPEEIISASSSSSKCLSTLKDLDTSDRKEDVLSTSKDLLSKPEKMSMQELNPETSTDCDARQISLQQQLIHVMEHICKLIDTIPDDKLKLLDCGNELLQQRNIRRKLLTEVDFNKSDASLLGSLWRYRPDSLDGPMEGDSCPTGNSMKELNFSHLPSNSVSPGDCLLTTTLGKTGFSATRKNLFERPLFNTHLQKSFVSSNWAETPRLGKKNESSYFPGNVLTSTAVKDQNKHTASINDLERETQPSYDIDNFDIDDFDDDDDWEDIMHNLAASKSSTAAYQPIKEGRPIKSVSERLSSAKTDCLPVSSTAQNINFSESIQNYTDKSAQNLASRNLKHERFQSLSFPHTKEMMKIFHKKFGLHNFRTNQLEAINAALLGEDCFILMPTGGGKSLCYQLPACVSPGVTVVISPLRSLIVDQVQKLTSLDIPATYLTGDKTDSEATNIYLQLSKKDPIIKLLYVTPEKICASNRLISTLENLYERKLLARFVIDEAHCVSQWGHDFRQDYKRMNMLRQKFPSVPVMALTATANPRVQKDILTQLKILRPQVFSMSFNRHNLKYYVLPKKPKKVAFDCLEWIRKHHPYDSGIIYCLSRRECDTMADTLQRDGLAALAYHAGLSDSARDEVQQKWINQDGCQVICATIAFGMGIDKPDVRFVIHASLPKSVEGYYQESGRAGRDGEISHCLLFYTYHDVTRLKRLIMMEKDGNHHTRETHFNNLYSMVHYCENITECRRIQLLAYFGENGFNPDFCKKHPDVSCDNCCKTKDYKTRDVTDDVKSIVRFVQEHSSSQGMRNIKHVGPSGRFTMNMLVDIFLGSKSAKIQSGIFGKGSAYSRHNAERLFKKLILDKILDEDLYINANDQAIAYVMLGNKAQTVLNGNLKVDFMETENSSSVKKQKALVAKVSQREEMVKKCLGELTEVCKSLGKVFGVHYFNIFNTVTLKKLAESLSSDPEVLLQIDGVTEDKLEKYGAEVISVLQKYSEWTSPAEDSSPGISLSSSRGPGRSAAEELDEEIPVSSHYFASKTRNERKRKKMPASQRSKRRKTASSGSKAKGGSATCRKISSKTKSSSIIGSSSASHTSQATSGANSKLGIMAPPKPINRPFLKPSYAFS
Chromobox protein homolog 1 (Homo sapiens), sequence (P83916 whole entry, looked up): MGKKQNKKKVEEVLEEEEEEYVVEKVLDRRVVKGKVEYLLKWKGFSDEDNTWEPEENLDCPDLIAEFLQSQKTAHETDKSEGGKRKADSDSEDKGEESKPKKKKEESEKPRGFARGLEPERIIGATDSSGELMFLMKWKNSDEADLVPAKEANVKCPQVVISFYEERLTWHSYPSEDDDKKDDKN
Ubiquitin carboxyl-terminal hydrolase 1 (Homo sapiens), sequence (O94782 whole entry, looked up): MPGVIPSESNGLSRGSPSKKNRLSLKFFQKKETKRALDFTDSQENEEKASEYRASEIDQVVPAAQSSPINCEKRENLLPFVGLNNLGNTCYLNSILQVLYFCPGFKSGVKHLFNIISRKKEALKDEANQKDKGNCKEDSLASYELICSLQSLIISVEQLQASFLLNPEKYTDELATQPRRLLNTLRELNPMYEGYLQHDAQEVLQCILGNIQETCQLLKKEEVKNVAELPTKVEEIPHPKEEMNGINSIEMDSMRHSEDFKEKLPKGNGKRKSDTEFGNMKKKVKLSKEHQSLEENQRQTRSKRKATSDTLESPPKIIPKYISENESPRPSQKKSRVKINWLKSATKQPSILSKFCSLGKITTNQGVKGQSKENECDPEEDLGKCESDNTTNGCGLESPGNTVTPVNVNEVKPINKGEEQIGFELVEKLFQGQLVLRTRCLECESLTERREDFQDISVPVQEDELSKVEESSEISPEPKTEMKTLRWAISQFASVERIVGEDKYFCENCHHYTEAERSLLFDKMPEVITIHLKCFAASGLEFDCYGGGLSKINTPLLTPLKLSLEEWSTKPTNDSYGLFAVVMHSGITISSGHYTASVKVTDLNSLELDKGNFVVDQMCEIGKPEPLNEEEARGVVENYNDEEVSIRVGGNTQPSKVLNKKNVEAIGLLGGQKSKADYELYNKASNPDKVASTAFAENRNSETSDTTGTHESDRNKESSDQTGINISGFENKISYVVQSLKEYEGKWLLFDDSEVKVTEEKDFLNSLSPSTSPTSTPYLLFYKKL
Cytochrome P450 3A4 (Homo sapiens), sequence (P08684 whole entry, looked up): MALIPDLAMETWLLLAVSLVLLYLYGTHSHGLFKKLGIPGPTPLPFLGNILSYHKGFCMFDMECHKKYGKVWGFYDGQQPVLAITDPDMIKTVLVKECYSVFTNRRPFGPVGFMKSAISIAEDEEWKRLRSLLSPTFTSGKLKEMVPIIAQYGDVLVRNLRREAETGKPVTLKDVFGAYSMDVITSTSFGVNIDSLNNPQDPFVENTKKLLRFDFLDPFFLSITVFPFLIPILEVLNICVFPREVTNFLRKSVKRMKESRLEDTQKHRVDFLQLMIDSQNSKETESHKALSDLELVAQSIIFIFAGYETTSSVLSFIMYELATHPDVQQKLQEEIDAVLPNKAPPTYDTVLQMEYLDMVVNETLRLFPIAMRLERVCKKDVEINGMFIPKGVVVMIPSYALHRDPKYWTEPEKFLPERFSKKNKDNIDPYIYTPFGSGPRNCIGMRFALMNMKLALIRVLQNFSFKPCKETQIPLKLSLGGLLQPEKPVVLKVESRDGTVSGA
DNA dC->dU-editing enzyme APOBEC-3G (Homo sapiens), sequence (Q9HC16 whole entry, looked up): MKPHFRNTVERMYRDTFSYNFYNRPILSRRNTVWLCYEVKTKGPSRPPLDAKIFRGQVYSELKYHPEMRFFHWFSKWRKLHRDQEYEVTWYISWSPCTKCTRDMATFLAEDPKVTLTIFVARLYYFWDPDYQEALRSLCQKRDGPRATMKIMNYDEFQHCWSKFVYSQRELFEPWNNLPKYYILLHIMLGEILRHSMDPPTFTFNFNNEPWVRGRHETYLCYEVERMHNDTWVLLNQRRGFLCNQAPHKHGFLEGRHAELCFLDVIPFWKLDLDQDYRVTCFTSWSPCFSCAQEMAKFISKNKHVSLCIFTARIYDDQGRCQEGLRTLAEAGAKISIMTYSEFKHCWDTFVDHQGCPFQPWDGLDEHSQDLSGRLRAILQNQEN

With `CNCC[C@H](Oc1ccc(C(F)(F)F)cc1)c1ccccc1`, the Potency in test [1] is 12.6 µM (active) and 10 µM (active); in [5], 12.6 µM (active); in test [6], 4.47 µM (active); in [10], 1.17 µM (active); in test [14], 14.1 µM (active). The call in test [2], in test [3], in test [8], in [12] and in test [13] was inactive. For the same compound, in [4] (at 25.7 µM (top of the series)), the activity change, negative = inhibition was -1.04% (inactive). The figures for the max response in test [4] (setting [27]) and in test [4] (setting [28]) were 11.3% and 10.4%, respectively. Moreover, the Potency entry in test [7], in test [9], in test [11], in [15], in test [16] and in test [17] was “inactive” each time. For the same compound, the Potency entry in test [18] and in test [19] was “inactive” throughout.
As for `CCC1CN2CCC1CC2C(O)c1ccnc2ccccc12` (configuration not stated), the Potency result in test [20], in test [21], in [22], in test [16], in test [17] and in test [18] was “inactive” each time. In test [19], the Potency result is “inactive”. For the same compound, the activity change, negative = inhibition in test [4] (at 57.5 µM (top of the series)) was -3.02% (inactive). Moreover, the values for the max response in [4] (setting [27]) and in test [4] (setting [28]) were -1.23% and -3.67%, respectively.
Regarding `CCn1cc(-c2ccnc3[nH]c(-c4cccc(CN(C)C)c4)cc23)c(-c2ccc(NC(=O)N(C)C)cc2)n1`, the Potency in test [16] is 13.7 µM (active); in test [17], 4.85 µM (active); in [18] it was 2.43 µM (active); in test [19], 3.43 µM (active). Further, in test [23], the Potency entry is “inactive”.
Consider `CS(=O)(=O)N(Cc1ccco1)CC(O)Cn1c2ccccc2c2ccccc21` (configuration not stated), for which the Potency entry in test [16], in test [17], in test [18], in [19] and in [23] was “inactive” throughout. The Potency in test [24] is 6.81 µM (active); in [26] it was 0.429 µM (active). The activity change, negative = inhibition in [25] is -37.4%.
For the compound `O=C1NCCc2[nH]c(-c3ccncc3)cc21`, the Potency in [16] is 21.7 µM (active); in test [17], 6.85 µM (active); in test [18], 6.11 µM (active); in [19], 10.9 µM (active); in test [24] it was 9.61 µM (active); in test [26], 9.61 µM (active). For the same compound, in test [23], the Potency result was “inactive”. Further, the activity change, negative = inhibition in test [25] was -95%.
